Source: the supplement of paper PMC13380429

Test system: Vero E6 infected with SARS-CoV-2
Assay: inhibition of SARS-CoV-2 cytopathic effect; higher = more antiviral protection, active = above 15
Details: 48 h

Measured: inhibition of SARS-CoV-2 cytopathic effect

CCOc1cc2ncc(C#N)c(Nc3ccc(OCc4ccccn4)c(Cl)c3)c2cc1NC(=O)/C=C/CN(C)C [neratinib]
inactive: 1 nM 0.12% | 8.33 nM -2.36% | 100 nM -7.88% | 833.33 nM -0.85% | 10000 nM -8.5%

CC1(c2ccccc2)OC(C(=O)O)=CC1=O (stereo not given) [acifran]
inactive: 1 nM 0.88% | 8.33 nM 4.17% | 100 nM 2.12% | 833.33 nM -3.24% | 10000 nM 2.64%

N=C(N)NCc1cccc(I)c1 [iobenguane]
inactive: 1 nM -1.82% | 8.33 nM -0.29% | 100 nM 1.79% | 833.33 nM 2.26% | 10000 nM 6.21%

Fc1ccc(C(c2ccccc2)(c2ccccc2F)n2ccnc2)cc1 (stereo not given) [flutrimazole]
inactive: 1 nM -1.84% | 8.33 nM -3.27% | 100 nM -4.23% | 833.33 nM -1.83% | 10000 nM -1.07%

CCc1cc2c(cc1N1CCC(N3CCOCC3)CC1)C(C)(C)c1[nH]c3cc(C#N)ccc3c1C2=O [alectinib]
inactive: 1 nM 0.52% | 8.33 nM 1.4% | 100 nM -0.38% | 833.33 nM -1.14% | 10000 nM 0.15%

CC(=O)O[C@H]1C[C@@H]2CC[C@@H]3[C@H](CC[C@@]4(C)[C@H]3C[C@H](N3CC[N+](C)(C)CC3)[C@@H]4OC(C)=O)[C@@]2(C)C[C@@H]1N1CC[N+](C)(C)CC1 [pipecuronium]
inactive: 1 nM -1.2% | 8.33 nM -0.41% | 100 nM -0.11% | 833.33 nM -1.81% | 10000 nM -1.58%

Nc1ncnc2c1C(=O)N(c1ccc([C@H]3CC[C@H](CC(=O)O)CC3)cc1)CCO2
inactive: 1 nM 4.58% | 8.33 nM 2.44% | 100 nM -0.31% | 833.33 nM 5.58% | 10000 nM 4.43%

O=C(OCC(O)CO)c1ccccc1Nc1ccnc2cc(Cl)ccc12 (stereo not given) [glafenine]
inactive: 1 nM -1.53% | 8.33 nM 0.88% | 100 nM 2.29% | 833.33 nM -3.09% | 10000 nM -2.34%

CNC(=O)c1c(I)c(C(=O)NCC(=O)Nc2c(I)c(C(=O)O)c(I)c(C(=O)NCCO)c2I)c(I)c(N(C)C(C)=O)c1I [ioxaglic-acid]
inactive: 1 nM 1.6% | 8.33 nM 1.46% | 100 nM 1.47% | 833.33 nM 0.75% | 10000 nM 0.41%

CCC(CC)O[C@@H]1C=C(C(=O)O)C[C@H](N)[C@H]1NC(C)=O [oseltamivir-carboxylate]
inactive: 1 nM -1.71% | 8.33 nM 0.87% | 100 nM 0.49% | 833.33 nM 1.32% | 10000 nM -0.82%

Oc1c(CN2CCCC2)cc(COCc2ccccc2)c2cccnc12
inactive: 1 nM -1.11% | 8.33 nM -0.88% | 100 nM 0.87% | 833.33 nM -0.42% | 10000 nM 2.93%

C[C@H]1C[C@H]2[C@@H]3CCC4=CC(=O)C=C[C@]4(C)[C@H]3C(=O)C[C@]2(C)[C@@]1(O)C(=O)CO [Betapar (Meprednisone)]
inactive: 1 nM 0.88% | 8.33 nM 0.92% | 100 nM 2.1% | 833.33 nM 0.12% | 10000 nM 4.2%

C[C@H]1C[C@H]2[C@@H]3CCC4=CC(=O)C=C[C@]4(C)[C@@]3(F)[C@@H](O)C[C@]2(C)[C@@]1(O)C(=O)CO [betamethasone]
inactive: 1 nM 0.395% | 8.33 nM -1.08% | 100 nM 2.04% | 833.33 nM 1.69% | 10000 nM -0.195%

CN(C)CCCC1(c2ccc(F)cc2)OCc2cc(C#N)ccc21 (stereo not given) [citalopram]
inactive: 1 nM -0.29% | 8.33 nM 2.58% | 100 nM 1.49% | 833.33 nM -0.995% | 10000 nM -4.99%

C=C1/C(=C\C=C2/CCC[C@]3(C)[C@@H]([C@H](C)/C=C/[C@H](C)C(C)C)CC[C@@H]23)C[C@@H](O)C[C@@H]1O [doxercalciferol]
inactive: 1 nM 0.83% | 8.33 nM 0.03% | 100 nM 0.98% | 833.33 nM 2.04% | 10000 nM 2.69%

CC(C)(C)OC(=O)N[C@H]1CCCCC/C=C\[C@@H]2C[C@@]2(C(=O)NS(=O)(=O)C2CC2)NC(=O)[C@@H]2C[C@@H](OC(=O)N3Cc4cccc(F)c4C3)CN2C1=O [danoprevir]
inactive: 1 nM 1.7% | 8.33 nM 1.4% | 100 nM 1.06% | 833.33 nM 0.24% | 10000 nM -1.76%
